Assay outcomes (PubChem BioAssay)
An excerpt weighted towards active compounds, which were near 6.9% of everything screened.
Vif-A3F inh: qHTS for Inhibitors of Vif-A3F Interactions: qHTS | actives 0.2% (n = 390,000) | HeLa A3F-eYFP + Vif (tagged APOBEC3F with the HIV-1 protein that degrades it), YFP fluorescence increase | Potency, µM (series often up to 46.1 µM), inactives show at the highest dose activity, negative = active; note: potency is the fitted concentration of half-maximal effect; % of control where 0% means no effect; nearly all actives have a fitted effect of over 65% in size
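HeLa cells stably expressing A3F-eYFP plus Vif, plated and incubated overnight at 37 deg C, then exposed to compounds overnight at 37 deg C. Blocked degradation read as raised yellow fluorescence (Ex 488/Em 500-530).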
SW480 rereplic: A quantitative high throughput screen for small molecules that induce DNA re-replication in SW480 colon adenocarcinoma cells. SW480 DNA re-replication, Hoechst DNA content imaging, 48 h. AID 624297, 2012. actives 1.8% (n = 340,000). Potency, µM (doses to about 46.1 µM), inactives show top-dose re-replication activation, actives largely listed as activators; note: potency is the fitted concentration of half-maximal effect; % of control where 0% means no effect; nearly all actives have a fitted effect of over 55% in size
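Cells (250 per well) received 23 nL compound or DMSO by pin tool and were kept 48 hr at 37 C, 5% CO2. Nuclei were then stained with Hoechst for 40 min and scanned for DNA content.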
Giardia killer: Small Molecules that selectively kill Giardia lamblia: qHTS | Giardia lamblia trophozoite viability | activity change, % at 7.66 µM, hits read low | actives 0.15% (n = 340,000) | AID 540267, 2011; in the data active = activity change below about -80%; inconclusive = between about -30% and that limit;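 note: parasites exposed to compound for two days anaerobically before the ATP read; % is set by controls: 0 for no effect and ±100 for the full control effect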
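Trophozoites 100 cells/well + cpd; 48 hrs, 37 deg C, anaerobic. ATPLite 1-Step added, 15-30 min RT, luminescence read (ATP-based viability).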
MCF10A rereplic: A quantitative high throughput screen for small molecules that induce DNA re-replication in MCF 10a normal breast cells. Potency, µM (top dose mostly 46.1 µM), inactives show top-dose activity, positive = re-replication, hits mostly activators. actives 2.9% (n = 350,000). AID 624296, 2012. MCF 10A DNA re-replication, Hoechst nuclear intensity, 48 h; note: potency is the fitted concentration of half-maximal effect; % of control where 0% means no effect; nearly all actives have a fitted effect of over 50% in size
Vif-APOBEC3G blk: qHTS for Inhibitors of Vif-A3G Interactions: qHTS; HeLa A3G-eYFP + Vif (tagged APOBEC3G with the HIV-1 protein that degrades it), YFP fluorescence, overnight; actives 0.076% (n = 410,000); DNA dC->dU-editing enzyme APOBEC-3G (Homo sapiens), Q9HC16; Potency, µM (top dose mostly 46.1 µM), for inactives: at the highest dose activity, negative = active, hits mostly inhibitors; AID 602310, 2012; note: potency is the fitted concentration of half-maximal effect; % is set by controls: 0 for no effect and ±100 for the full control effect; nearly all actives have a fitted effect of over 60% in size
Target sequence (Q9HC16 whole entry, looked up): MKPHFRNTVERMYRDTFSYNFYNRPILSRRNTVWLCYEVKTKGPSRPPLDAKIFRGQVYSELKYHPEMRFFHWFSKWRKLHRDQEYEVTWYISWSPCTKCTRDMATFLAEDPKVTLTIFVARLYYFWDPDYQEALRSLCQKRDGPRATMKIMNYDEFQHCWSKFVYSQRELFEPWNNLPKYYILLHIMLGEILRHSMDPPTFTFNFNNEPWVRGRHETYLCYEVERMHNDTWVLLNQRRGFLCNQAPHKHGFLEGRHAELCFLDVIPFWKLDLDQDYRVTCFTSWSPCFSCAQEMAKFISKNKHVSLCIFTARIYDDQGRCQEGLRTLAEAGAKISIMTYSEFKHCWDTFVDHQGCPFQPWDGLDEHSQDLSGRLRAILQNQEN
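Read-out is eYFP fluorescence (Ex 488/Em 500-530) from Vif-expressing HeLa A3G-eYFP cells; more signal means A3G escaped Vif-mediated degradation. Cells plated overnight, compound pinned in, incubated overnight at 37 deg C.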
IL1B secr inh: qHTS for Inhibitors of Inflammasome Signaling: IL-1-beta AlphaLISA Primary Screen | THP-1 LPS/ATP IL-1B secretion, AlphaLISA, 16 h; stronger effect = lower value | activity change, % at 57.5 µM | actives 4.7% (n = 360,000); in the data active = activity change below about -50%; inconclusive = mostly about -30% to -49%; note: % is set by controls: 0 for no effect and ±100 for the full control effect
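Secreted IL-1B measured by AlphaLISA bead assay after 16 h compound exposure of THP-1 cells; compounds (final up to 57.5 uM) added 1 h before LPS (250 ng/mL) and ATP (1.25 mM) stimulation; lower signal means less secretion.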
An asterisk follows results filed as active; ? = inconclusive; · = no result given; [ ] = remark or other dose. Unless noted, calls come from the whole dose curve; as a rule, active = well fitted curve in the direction sought with a large enough effect; inconclusive = small, poorly fitted or top-dose-only effect, or another doubt; inactive = no such curve, though single readings can be large; an effect the other way counts as inactive or inconclusive.

SMILES	Vif-A3F inh	SW480 rereplic	Giardia killer	MCF10A rereplic	Vif-APOBEC3G blk	IL1B secr inh
Nc1nc(Cl)c(C=O)c(N2CCCCC2)n1	-11.6%	3.8%	-19.2	?	-3.9%	-95.1*
CCCC(=O)N1CCN(c2ccc(NC(=O)C(C)(C)C)cc2Cl)CC1	0.3%	0.5%	8.8	9.0%	1.7%	0.5
CCc1ccc(NC(=O)Cn2nnc(C(=O)NCc3cccs3)c2N)cc1	-11.8%	-0.7%	16.8	-1.4%	0.6%	12.6
Cc1nn(-c2ccccc2)c2c1C(O)n1c(nc3ccccc31)S2 (centres undefined)	1.7%	-3.0%	-7.2	16.4µM*	-2.0%	-86.0*
CCCN(C)CCCOc1cc2nc(N3CCCN(C)CC3)nc(NC3CCN(C)CC3)c2cc1OC	·	·	·	·	1.1%	·
N=c1c2c(ncn1CCCO)Oc1c(ccc3ccccc13)C2c1ccccc1 (centres undefined)	0.5%	?	18.4	?	?	-28.4
Cc1ccc(-c2c(CN3CCN(c4cccc(C(F)(F)F)c4)CC3)csc2C)cc1	-18.9%	·	·	·	-0.2%	·
COc1ccc(/C=C2\SC(=S)N(CCC(=O)NCCCN3CCOCC3)C2=O)cc1	?	-3.4%	-12.1	?	4.5%	-65.9*
O=C(NCc1ccccc1Cl)C(=O)NCC(c1cccs1)S(=O)(=O)c1cccs1 (centres undefined)	0.4%	·	·	·	7.3%	·
c1ccc(-n2ncc3c(NC4CCCCCC4)ncnc32)cc1	1.8%	?	?	17.2%	-12.8%	-53.3*
Cc1cc(C)cc(NC(=O)Nc2c[nH]c(=O)[nH]c2=O)c1	-4.7%	·	·	·	0.3%	·
Cc1cccn2c(=O)c(C(=O)N3CCN(c4ccccc4)CC3)cnc12	-2.6%	·	·	·	-5.1%	·
Nc1nc(Sc2ccc([N+](=O)[O-])cc2[N+](=O)[O-])n[nH]1	1.6%	?	-8.0	-8.5%	-10.9%	-1.1
Cc1ccc(-c2nn(-c3ccccc3)cc2/C=C(\C#N)c2cccc(C#N)c2)o1	?	?	0.5	?	-5.4%	15.2
Cc1ccc(C)c(-n2cc(CNCCCn3cccn3)c(-c3ccccc3)n2)c1	-6.8%	16.4µM*	-4.5	?	1.4%	?
O=C(Nc1ccc(F)cc1)c1cccc(N2C(=O)C3C4C=CC(C4)C3C2=O)c1 (centres undefined)	0.1%	-0.9%	-1.3	7.2%	-3.2%	3.0
COC(=O)c1sc2nc(C)cc(C)c2c1N	-1.2%	2.4%	12.8	9.2%	-6.4%	-24.1
CN(C)CCCN(C(=O)c1ccc(S(=O)(=O)N(C)Cc2ccccc2)cc1)c1nc2c(F)cccc2s1	?	82.9%	28.9	?	0.6%	-96.3*
Cc1cccc(S(=O)(=O)Nc2cccc(-c3cn4ccsc4n3)c2)c1	-6.6%	-5.3%	-26.6	4.3%	-14.0%	-14.0
O=C(COC(=O)C1(c2ccccc2F)CCCC1)NCc1ccc2c(c1)OCO2	-6.6%	-3.9%	-16.8	11.7%	-0.5%	-72.7*
CS(=O)(=O)Nc1ccc(C2=NN(C(=O)c3ccco3)C(c3ccc(F)cc3)C2)cc1 (centres undefined)	1.0%	-8.5%	31.8	-1.1%	-13.2%	-78.7*
Cc1ccc(NC(=O)c2cccs2)cc1[N+](=O)[O-]	1.9%	5.6%	8.5	5.1%	-6.3%	?
COc1cccc(C2C=C(c3ccc(C)cc3)Nc3c(C(=O)Nc4ccc(F)cc4)cnn32)c1OC (centres undefined)	-7.7%	·	·	·	-5.0%	·
